High-throughput results (PubChem)
Only some compounds are listed: those with a hit (about 19% of all), similar ones and a draw of the others.
KB-3-1 cytotox – KB-3-1 parental cell cytotoxicity; AID 1347075; KB-3-1 viability, CellTiter-Glo ATP luminescence, 72 h; 1.4% of 400,000 active; Potency, µM (top dose mostly 46.1 µM), usual class: cytotoxic; also: nearly all actives have a fitted effect of over 60% in size
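Using CellTiter-Glo luminescence, growth of non-resistant KB-3-1 adenocarcinoma cells is assessed 72 h after pin-tool compound addition at 37 °C. Normalized responses across the concentration series yield fitted curves.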
TDP1 cell noCPT – qHTS for Inhibitors of human tyrosyl-DNA phosphodiesterase 1 (TDP1): qHTS in cells in absence of CPT; DT40 Tdp1-/- hTDP1 cells, no CPT, ATP luminescence, 48 h; Potency, µM (doses to about 46.2 µM), without a hit: at the top dose activity change, negative = growth inhibition, usual class: inhibitors; 15% of 420,000 active; AID 686978, 2013; also: nearly all actives have a fitted effect of over 55% in size
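Stably hTDP1-transfected Tdp1-null chicken DT40 cells were treated with library compounds minus camptothecin and grown for at least 48 hr at 37 °C, after which cellular ATP was quantified by luminescence.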
HT1080 IDH1KD tx – toxicity to HT-1080 IDH1 knockdown cells (counter line) | HT-1080 IDH1 knockdown viability, ATP luminescence, 48 h | Potency, µM (titrated, usually from 46.1 µM), without a hit: at the highest dose activity, negative = toxicity, most hits filed as cytotoxic | 2% of 360,000 active | AID 686971;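 also: 0% = DMSO wells and -100% = cell-free medium wells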
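In this qHTS, HT-1080 cells depleted of IDH1 are exposed for 48 h at 37 °C to compound titrations. Toxicity is scored from CellTiter-Glo luminescence, with DMSO as full viability and medium alone as none.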
KB-V1 cytotox – KB-V1 MDR subline cytotoxicity; KB-V1 MDR cells viability, CellTiter-Glo, 72 h; Potency, µM (series often up to 46.1 µM), actives largely listed as cytotoxic; 3.4% of 400,000 active; also: nearly all actives have a fitted effect of over 60% in size
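Drug-selected KB-V1 cells, grown in DMEM lacking phenol red with 10% FBS, receive compound titrations; after three days at 37 degrees C, surviving cell ATP is quantified by CellTiter-Glo luminescence and responses normalized and curve-fitted.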
DT40 TDP1 CPT – growth inhibition of DT40 Tdp1-/-;hTDP1 cells with camptothecin (screen for TDP1 inhibitors). chicken DT40 Tdp1-/-;hTDP1 cells + 20 nM CPT, ATP luminescence, 48 h. Potency, µM (doses to about 46.2 µM), for the others: at the highest dose activity change, negative = growth inhibition, hits mostly inhibitors. 12% of 420,000 active. AID 686979; also: nearly all actives have a fitted effect of over 55% in size
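Chicken DT40 Tdp1-/- cells complemented with human TDP1, 400 cells/well, exposed to compounds plus 20 nM camptothecin for at least 48 h at 37 C; viability read as ATP content by CellTiter-Glo luminescence.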
HT1080-NT tox – kills 2HG-producing HT-1080-NT fibrosarcoma cells; 1.6% of 360,000 active; Potency, µM (titrated, usually from 46.1 µM), without a hit: at the highest dose activity, negative = less viability, hits mostly cytotoxic; HT-1080-NT fibrosarcoma viability, CellTiter-Glo ATP luminescence, 48 h;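 also: NT is the 2HG producing partner of a matched IDH1 knockdown line; 0% = DMSO-treated cells and -100% = media-only wells without cells; nearly all actives have a fitted effect of over 55% in size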
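A 48-hour cytotoxicity screen used HT-1080-NT cells plated 2 hours before compound delivery. ATP-based CellTiter-Glo luminescence measured viability, normalized to DMSO and no-cell controls.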
Starred values were filed as active, the others as inactive; i = inactive; ? = inconclusive; / = no result shown; [ ] = another dose, or the depositor's remark. Calls follow the shape of the dose curve; as a rule, active = well fitted curve in the direction sought with a large enough effect; inconclusive = small, poorly fitted or top-dose-only effect, or another doubt; inactive = no such curve, though single readings can be large; an effect the other way counts as inactive or inconclusive. Unless noted, % is scaled to controls: 0 for no effect and ±100 for the full control effect; potency is read from the fitted curve at half-maximal effect.

SMILES	KB-3-1 cytotox	TDP1 cell noCPT	HT1080 IDH1KD tx	KB-V1 cytotox	DT40 TDP1 CPT	HT1080-NT tox
COc1cccc(C2c3[nH]c4ccccc4c3CCN2CCCn2cccn2)c1 (centres undefined)	i	?	-13%	i	?	-15%
COCCNC(=O)C[C@@H]1C[C@H]2c3cc(NC(=O)Nc4ccc(F)cc4)ccc3O[C@H]2[C@H](CO)O1	?	8.2µM*	3%	?	?	-3%
COc1ccc(CN2CCC3(CCC(CNC(=O)c4ccco4)O3)CC2)c(OC)c1C (centres undefined)	/	-28%	/	/	-4%[9.04 µM]	/
CC(C(=O)Nc1ccccn1)N1C(=O)c2ccccc2S1(=O)=O (centres undefined)	i	0%	0%	i	4%	7%
COCCCn1c(-c2cccc(Cl)c2)nc2c1c(=O)[nH]c(=O)n2Cc1ccccc1	i	7.3µM*	-1%	?	?	-2%
CCCCCCCCCCCCCCCC(=O)Nc1ccn(C2OC(CO)C(O)C2O)c(=O)n1 (centres undefined)	?	0.73µM*	?	i	0.65µM*	-4%
CC(C)(CNC(=O)c1cc2c(s1)CCCC2)N1CCOCC1	i	-7%	0%	i	8%	-4%
CC(=O)N1CCC2(CC1)CCN(C(=O)Nc1cccc(F)c1)CC2	/	-21%	/	/	0%	/
COc1ccc(CCC(=O)NNC(=O)Nc2ccccc2Cl)cc1	i	3%	-5%	i	-2%	-4%
Cc1ccn(CCC(=O)N2CCCC(N3CCN(c4ccccc4C)CC3)C2)n1 (centres undefined)	i	?	-2%	i	?	-6%
O=C(C#Cc1ccccc1)Nc1ccccc1F	?	18µM*	-24%	?	21µM*	-12%
COC(C)(C)[C@@H](O)COc1c2ccoc2cc2oc(=O)ccc12	i	4%	9%	i	5%	-15%
Cc1c(C(=O)NN2CCN(C)CC2)cccc1[N+](=O)[O-]	i	6%	-7%	i	1%	-2%
CCNc1ncc2nc(-c3ccc(F)cc3)c(=O)n(-c3ccc(OC)cc3)c2n1	/	0.58µM*	/	/	0.73µM*	/
O=C1[C@H]2[C@@H](c3ccccc3)N[C@]3(CCCN(Cc4ccc(F)cc4)C3=O)[C@H]2C(=O)N1Cc1ccccc1	i	16µM*	5%	i	?	1%
O=c1c2ccc(Cl)cc2nc(-c2cccc(C(F)(F)F)c2)n1O	?	3.7µM*	?	?	4.1µM*	?
CCOC(=O)CSc1nc2ccccc2n1CC(=O)N1CCN(c2ccccc2)CC1	i	-6%	-11%	7.3µM*	-2%	7%
CN1CCN(C2CCN(Cc3ccc(O)c4ncccc34)CC2)CC1	i	/	/	i	/	/
O=C(CSc1cccc[n+]1[O-])c1cc2ccccc2o1	18µM*	?	16µM*	21µM*	21µM*	7.3µM*
Cc1ccc(NC(=O)c2ccc(N(Cc3ccccc3)S(C)(=O)=O)cc2)cc1	?	12µM*	/	i	?	/
CCOC(=O)c1cccc(NS(=O)(=O)c2cc3[nH]c(=O)c(=O)[nH]c3cc2C)c1	i	5%	/	i	-3%	/
O=C1NC[C@H](CCCCN2C[C@H](Cc3ccccc3)N(Cc3ccccc3)C(=O)C2=O)N(CCc2ccccc2)C1=O	i	?	21%	i	?	15%
Cc1sc2ncnc(N/N=C/c3ccc(O)cc3)c2c1C	i	?	?	?	?	-14%
CN(C)CCC(=O)N1c2ccccc2Sc2ccc(Cl)cc21	i	-28%	?	i	-7%	-3%
O=C(COc1ccc([N+](=O)[O-])cc1)Nc1cccnc1	i	12%	20%	i	18%	18%
CCCCOc1ccc(C(=O)NCC(=O)N2CCN(Cc3ccc4c(c3)OCO4)CC2)cc1	i	13µM*	-20%	?	?	-12%
COc1ccc(-c2cc(C(=O)NCc3ccc(F)cc3)[nH]n2)c(C)c1	i	?	-1%	i	18µM*	1%
